Assay results published in the supplement of paper PMC12067926.

Assays:
Test in all cases: relative growth (AUC of 72 h growth curve relative to DMSO control, dAUC) (ratio); higher = more growth (less inhibition), active = hit call of the paper
Details in all cases: 20 µM;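 active = growth AUC significantly below the DMSO wells by Dunnett test; inactive = the rest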
[1] = tested on: Prolinoborus 1 (Prolinoborus fasciculus)
Procedure, shortened: (§1)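 Whole sediment communities and bacterial isolates from Icelandic stream sediments and Silwood Park soil were brought to carrying capacity in Luria–Bertani medium. They were then diluted 1:100 into 96-well plates with each chemical at 20 µM in 1% DMSO, and A600 was recorded every hour for 72 h. The area under each growth curve, integrated by spline, was averaged across three biological replicates. This figure, divided by the mean of the DMSO controls, gives relative growth (dAUC).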

[2] = tested on: Pseudomonas 1 (Pseudomonas baetica)
Procedure, shortened: as §1

[3] = tested on: Pseudomonas 2 (Pseudomonas vancouverensis)
Procedure, shortened: as §1

[4] = tested on: Pseudomonas 3 (Pseudomonas mandelii)
Procedure, shortened: as §1

[5] = tested on: Pseudomonas 4 (Pseudomonas peli)
Procedure, shortened: as §1

[6] = tested on: Pseudomonas 5 (Pseudomonas baetica)
Procedure, shortened: as §1

[7] = tested on: Pseudomonas 6 (Pseudomonas sp.)
Procedure, shortened: as §1

[8] = tested on: Rhizobium 1 (Rhizobium herbae)
Procedure, shortened: as §1

[9] = tested on: Serratia 1 (Serratia sp. 2015-2462-01)
Procedure, shortened: as §1

[10] = tested on: Sphingomonas 2 (Sphingomonas sp.)
Procedure, shortened: as §1

Measured: relative growth

CC(COc1ccc(Oc2ccccc2)cc1)Oc1ccccn1 (stereo not given)
inactive: [1] 1.03 | [2] 1.02 | [3] 1 | [4] 1.01 | [5] 1.05 | [6] 1.01 | [7] 1.08 | [8] 0.97 | [9] 0.987 | [10] 1.14

CS(=O)(=O)NC(=O)c1cc(Oc2ccc(C(F)(F)F)cc2Cl)ccc1[N+](=O)[O-]
inactive: [1] 1.01 | [2] 1.01 | [3] 1 | [4] 1 | [5] 0.996 | [6] 1.04 | [7] 1.07 | [8] 0.917 | [9] 1.02 | [10] 1.02

COCc1cnc(C2=NC(C)(C(C)C)C(=O)N2)c(C(=O)O)c1 (stereo not given)
inactive: [1] 1.08 | [2] 0.958 | [3] 0.98 | [4] 0.992 | [5] 0.974 | [6] 0.972 | [7] 1.01 | [8] 0.972 | [9] 1.03 | [10] 0.982

CO/N=C(/C(=O)OC)c1ccccc1CO/N=C(\C)c1cccc(C(F)(F)F)c1
inactive: [1] 0.953 | [2] 1.13 | [3] 1 | [4] 1.04 | [5] 0.949 | [6] 0.978 | [7] 1.03 | [8] 0.921 | [9] 0.952 | [10] 1.1

O=C1C2(Cl)C3(Cl)C4(Cl)C(Cl)(Cl)C5(Cl)C3(Cl)C1(Cl)C5(Cl)C24Cl (stereo not given)
inactive: [1] 0.943 | [2] 1.01 | [3] 0.962 | [4] 0.955 | [5] 0.934 | [6] 1.07 | [7] 1.14 | [9] 0.909
active: [8] 0.292 | [10] 0.382

O=[N+]([O-])c1cc(C(F)(F)F)c(Cl)c([N+](=O)[O-])c1Nc1ncc(C(F)(F)F)cc1Cl
active: [1] 0.66 | [3] 0.795 | [4] 0.00358 | [5] 0.498 | [6] 0.595 | [7] 0.258 | [8] 0.109 | [9] 0.004 | [10] 0.0215
inactive: [2] 0.775
